Source: PubChem BioAssay AID651784 (National Center for Advancing Translational Sciences (NCATS), 2012)
Results filed as inconclusive are left out. Activity calls are given as the source filed them. The call rests on the fitted dose curve; in most records, active means well fitted inhibition curve with a large enough effect; inconclusive means small, poorly fitted or top-dose-only effect; inactive means no such curve, though single readings can be large or run the other way.

Assay: Acumen qHTS Assay for Inhibitors of the mTORC1 Signaling Pathway in MEF (Tsc2-/-, p53-/-) Cells: Hit Validation;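 further: phospho-rpS6 Ser235/236 immunofluorescence normalized to propidium iodide cell count; nearly all actives have a fitted effect of over 65% in size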;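 on activity change, negative = inhibition: cells exposed to compound for 24 hours; plate controls were DMSO for no effect and 7.5 nM rapamycin control for full effect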
Conditions: Acumen imaging; activity change, negative = inhibition: at 37.3 µM (top of the series)
Potency means the concentration at half of the fitted maximal effect.

With `COc1ccc(-c2cc(C(F)(F)F)nc(S(=O)(=O)CCCC(=O)Nc3ccccc3C(F)(F)F)n2)cc1OC` the Potency was 13.1 µM (active).
In the case of `CCOC(=O)c1c(NC(=O)c2ccc(S(=O)(=O)N(CCOC)CCOC)cc2)sc2c1CC(C)(C)NC2(C)C`, the Potency is reported as 8.26 µM (active).
In the case of `CCCCn1c(=N)n(CCOc2ccccc2OC)c2ccccc21`, the Potency is reported as 4.65 µM (active).
With `Cc1ccc(C(=O)CC2(O)C(=O)N(Cc3ccccc3)c3ccc(Br)cc32)cc1` (stereo not drawn) the Potency was 11.7 µM (active).
In the case of `Cc1ccc2[nH]c(=O)c3cc(C(=O)NCCCN4CCC(C)CC4)sc3c2c1`, the Potency is reported as 13.1 µM (active).
For `CCc1ccc(NC(=O)Cn2c(=O)n(-c3ccc(OC)cc3)c(=O)c3ccc(C(=O)NCc4ccc(C)cc4)cc32)cc1`, the Potency was 4.65 µM (active).
With `CC1C(=O)N2CCCc3cc(S(=O)(=O)Nc4ccc(Br)cc4F)cc1c32` (stereo not drawn) the Potency was 4.65 µM (active).
For `CCS(=O)(=O)c1ncc(Cl)c(C(=O)N(Cc2ccccc2)Cc2ccco2)n1`, the Potency was 5.21 µM (active).
For `CCOc1ccc(NC(=O)CSc2oc(-c3ccc(F)cc3)nc2S(=O)(=O)c2ccc(C)cc2)cc1`, the Potency was 4.65 µM (active).
In the case of `CC1CCCN(CCCNC(=O)c2ccc3c(c2)N(Cc2ccc(Cl)cc2)C(=O)c2ccccc2S3(=O)=O)C1` (stereo not drawn), the Potency is reported as 13.1 µM (active).
For `CCS(=O)(=O)c1ncc(Cl)c(C(=O)N(Cc2ccccc2)c2ccc(OC)cc2)n1`, the Potency was 2.93 µM (active).

In order of falling activity change, negative = inhibition:
1. Brc1ccc(Nc2c3c(nc4nncn24)CCC3)cc1  7.81%
2. Cc1ccc(-c2noc(CCC(=O)N(C)c3ccccc3F)n2)cc1  5.93%
3. CS(=O)(=O)CCNCc1ccc(-c2ccc3ncnc(Nc4ccc(OCc5cccc(F)c5)c(Cl)c4)c3c2)o1  5.21%
4. CCCN1C(=O)C(Cc2nc3ccccc3c(=O)n2CC)c2ccccc21 (stereo not drawn)  -1.87%
5. COc1ccccc1CNC(=O)CCCn1c(=O)c2cccn2c2ccccc21  -1.89%
6. COc1cc2c(cc1OC)n(CC(=O)c1ccc(F)cc1)c(=O)n1nc(CCn3nc(C)cc3C)nc21  -5.74%
7. Cc1cccc(Nc2nnc(-c3ccc(C)c(S(=O)(=O)N4CCN(C)CC4)c3)c3ccccc23)c1  -6.53%
8. COc1ccc(-c2nc(C)c(CCNC(=O)c3ccccc3Br)s2)cc1OC  -7.02%
9. Cc1ccc(-c2nnc(C3CCN(S(=O)(=O)c4ccc(C)c(C)c4)CC3)o2)cc1  -7.22%
10. CCC(=O)C1=C(c2ccc(Cl)cc2)N(C(=O)CC)n2c(C)nnc2S1  -10.3%
11. Cc1oc(-c2ccccc2F)nc1Cn1c(SCc2cccc(Cl)c2)nc2ccncc21  -12.7%
12. CCCCN(C)C(=O)CSc1c2c(nc3ccc(Cl)cc13)CCCC2  -13.3%
13. O=C(Nc1cccc(C(F)(F)F)c1)c1cnn(-c2cccc(F)c2)c1C1CCNCC1  -13.8%
14. Cc1cccc(N(C)S(=O)(=O)c2ccc(-c3cc(C)no3)s2)c1  -13.9%
15. CC1CCCN(CCCNC(=O)c2cc3c(Cl)nc4ccccc4c3s2)C1 (stereo not drawn)  -16.9%
16. Cc1ccc(C(=O)CC2(O)C(=O)N(Cc3ccccc3)c3ccccc32)c(C)c1 (stereo not drawn)  -24%
17. CCOC(=O)N1CCN(Cc2nc3cc(NC(=O)c4ccccc4OC)ccc3n2C(C)C)CC1  -28.8%
18. COc1cccc(-n2c(-c3ccc(C)cc3)cc3c2CC(C)(C)CC3=O)c1  -34.9%
19. Cc1nc2nncn2c(NCc2ccc(F)cc2)c1C  -42.2%
20. Cc1c(C(=O)OC2CCC(C)CC2)[nH]c2c1C(=O)CC(c1ccccc1Cl)C2 (stereo not drawn)  -43.7%
21. COc1cccc(-c2oc3ccc(C)cc3c(=O)c2O)c1  -44.4%
22. CCc1ccc(NC(=O)C2CCCN(S(=O)(=O)c3c(C)noc3/C=C/N(C)C)C2)cc1 (stereo not drawn)  -73.7%
23. COc1ccc(CNCCC(c2ccc3c(c2)OCO3)c2ccccc2OC)cc1 (stereo not drawn)  -87.3%
24. Cc1ccc(C)c(NC(=O)c2nc(S(=O)(=O)Cc3ccc(F)cc3)ncc2Cl)c1  -90.5%
25. Cc1cccc(C(=O)Nc2c(C(=O)NCc3ccc(Cl)cc3)sc3nc(C)cc(C)c23)c1  -92.4%
26. O=C(Nc1ccc2oc(-c3cc(Br)ccc3Cl)nc2c1)c1cc2ccccc2o1  -105%
27. COc1ccc(CNC(=O)c2cc(-c3ccc(OC)c(OC)c3)nc3n[nH]c(-c4ccc(C)cc4)c23)cc1  -124%
